Results taken from ChEMBL document CHEMBL4513216, “Probing the Open Global Health Chemical Diversity Library for Multistage-Active Starting Points for Next-Generation Antimalarials” (ACS Infect Dis, 2020).
Screen size: about 69,000 compounds; about 8,600 (12%) showed an effect of 50% or more. The list comes from a sample in which strong results are over-represented; it also holds similar structures and randomly drawn compounds.

Test system: Plasmodium berghei
Assay: Screen against P. berghei liver stage (PbLuc), transformed with Luciferase, at 10uM
Format: functional, HepG2
Conditions: tested at 10 uM

| SMILES | INHIBITION |
| --- | --- |
| O=C(CC1CC1)NCc1cc(=O)n2c(n1)CN(Cc1ccoc1)CCC2 | 36.8% |
| CN(Cc1ccncc1)C(=O)NCc1nnc2n1CCCCC2 | -4.94% |
| CN(Cc1cccnc1)C1CCCN(Cc2noc(C3CC3)n2)C1 (stereo not given) | 57.45% |
| CCC[C@H]1CN(C(=O)CCn2ccccc2=O)C[C@@H]1NS(C)(=O)=O | -7.98% |
| O=C(c1ccc(C2CCCO2)s1)N1Cc2ccccc2C1 (stereo not given) | -44.8% |
| CCN(CC)S(=O)(=O)NCc1ccc(-c2ccc(C(N)=O)c(C)n2)cc1 | -5.8% |
| CN(C)C(=O)c1cc(S(=O)(=O)N2CCCC2Cn2ccnc2)cn1C (stereo not given) | 61.5% |
| Cc1ccccc1CNC(=O)CN1CCCC(Cc2nccn2C)C1 (stereo not given) | -50.8% |
| O=C(NC[C@@H]1CCCO1)c1ccc(S(=O)(=O)N[C@@H]2CCNC2)cc1 | 2.55% |
| CCOC(=O)c1sc(NC(=O)CCCC(=O)O)c(C#N)c1C | 28.2% |
| Cc1cc(C(=O)NCc2ccnc(N3CCOCC3)c2)c(C)s1 | 4.65% |
| COc1ccc(CNC(=O)NC(C)(C(=O)O)c2ccco2)cc1F (stereo not given) | 53.9% |
| Cn1cc(CN2CC[C@]3(C[C@H](Oc4ccccn4)CO3)C2)cn1 | 51.4% |
| Cc1cccc(C2(O)CCN(C(=O)c3ccccn3)CC2)c1C | 57.8% |
| Cc1cc(C(=O)NCC(Cc2cccc(F)c2)N2CCCCC2=O)no1 (stereo not given) | 34.9% |
| CC(C)CC(=O)N1CCC(c2nnc3n2CCCCC3)CC1 | -16.5% |
| CC(=O)NC1CCCN(C(=O)NCc2cccnc2)C1 (stereo not given) | -51.5% |
| O=C(CCO)N1C[C@@H]2CC[C@H]1CN(C1Cc3ccccc3C1)C2 | -43.5% |
| CC(C)(C)n1ncc2c1CCCC2NCc1ccc2c(c1)CCO2 (stereo not given) | 61% |
| Cn1cc(NS(=O)(=O)c2ccc(F)c(F)c2)ccc1=O | 23.5% |
| CC(C)CN1CCC2(CCN(Cc3ccoc3)CC2)C1=O | 50.7% |
| CCc1nccn1C1CCCN(C(=O)c2cncnc2C)C1 (stereo not given) | 21.6% |
| Cc1ccccc1CNC(=O)C1CCN(Cc2nccn2C)CC1 | -17% |
| CN(C)c1ccc(C(=O)N2CCCN(Cc3cscn3)CC2)nn1 | -31.8% |
| Cc1[nH]c2ccccc2c1-c1ccnc(N[C@@H](C)CO)n1 | 85.7% |
| Cc1c[nH]nc1C1CN(c2cnccn2)CCO1 (stereo not given) | 24.05% |
| Cc1nn(C)cc1CN1CCc2c(nc(-c3ccccn3)[nH]c2=O)C1 | 38.8% |
| CCc1noc(C2CCCCN2C(=O)c2cccs2)n1 (stereo not given) | 9.32% |

| SMILES | INHIBITION |
| --- | --- |
| CN(CCOc1cccc(F)c1)CC(=O)Nc1ccncc1 | 21.55% |
| Cc1cc(C)n(CC2CN(Cc3ccccn3)CCO2)n1 (stereo not given) | 12.415% |
| CC(=O)N1CCc2[nH]cnc2C1C1=CCCN(CCn2cccc2)C1 (stereo not given) | 12.8% |
| Cc1ccc2cc(C3(O)CCN(C)CC3)ccc2n1 | -12.1% |
| CC(=O)NC1CCCc2c1[nH]c1ccc(F)cc21 (stereo not given) | 62.4% |
| CC(=O)N1CCC2(CC1)c1ncc(-c3ccccc3)n1CCN2C(C)=O | -15.3% |
| Cc1cc(C)n(CCCNc2ncnc3c2NC(=O)CN3)n1 | 57.3% |
| O=C(c1cn(CC(=O)N2CCCCCC2)c2ccccc12)C1CC1 | 27.8% |
| CCc1ccc(CN2CCc3ncnc(-c4cccnc4)c3CC2)o1 | -48.8% |
| Cc1cc(NC2CCN(c3ccccc3)C2)n2ncnc2n1 (stereo not given) | 4.94% |
| COc1ccccc1N1CC(NC(=O)Cn2cc(C(C)C)nn2)CC1=O (stereo not given) | -14.2% |
| CC1CCN(C(=O)CSc2nc3c(cnn3CCO)c(=O)[nH]2)CC1 | 38.6% |
| CCS(=O)(=O)NCC(=O)N(C1CC1)C1Cc2ccccc2C1 | 7.39% |
| COc1ccccc1[C@@H]1CN(Cc2ccncc2)C[C@H]1C(=O)O | -21.8% |
| Cc1ccsc1CN1CC[C@H]2OCC[C@@]2(C(=O)N2CCCO2)C1 | 37.2% |
| O=C([C@H]1C[C@H]2OCC[C@H]2N(CCc2ccccc2)C1)N1CCCCO1 | -0.569% |
| Cc1ccc([C@@H]2CN(C(=O)c3ccccc3C)C[C@H]2N(C)C)cc1 | 39.5% |
| Cc1cc(C)c2c(c1)NC(=O)C2CC(=O)O (stereo not given) | 27.6% |
| Cc1nc(CC(=O)N2CCC(c3nn(C)c4ncccc34)CC2)cs1 | 26.8% |
| Cc1oncc1C(=O)NCc1cc(=O)n2c(n1)CN(C)CCC2 | 16.5% |
| COc1cc(Oc2ccc(C(N)=O)cn2)ccc1CN1CCCC1 | -0.27% |
| Cc1cc(C)c(CNC(=O)C(C)Oc2ccccc2C#N)c(=O)[nH]1 (stereo not given) | 37.9% |
| CN1CCC/C1=N\S(=O)(=O)c1ccc(NC(=O)Cc2cccs2)cc1 | -6.14% |
| O=C1NCCN1C1CCN(c2ccnc(-c3ccccc3)n2)CC1 | 73.1% |
| CCCN1CCC(NC(=O)NCCc2nc(CC)c(C)s2)CC1 | 26.8% |
| NC(=O)c1cc(C2CCCN(C(=O)CCc3ccsc3)C2)n[nH]1 (stereo not given) | 56.6% |
| COCC1CN(Cc2ccncc2)Cc2nnn(CC3CC3)c21 (stereo not given) | 45.1% |
